Results filed as inconclusive are left out. Active and inactive are the calls of the source. The call rests on the fitted dose curve; in most records, active means well fitted activation curve with a large enough effect in the main read-out, with a control signal flat (not every such curve was filed as active); inconclusive means small, poorly fitted or top-dose-only effect, or effect the other way, or a change in a side signal; inactive means flat fitted curve, though single readings scatter.

The target in this experiment is 3',5'-cyclic-AMP phosphodiesterase 4B (Homo sapiens) (UniProt Q07343). As to the kind of experiment: qHTS Assay for Inhibitors of PDE-IV (AID 607). Conditions: HEK293 ACTOne CNG channel cells, membrane potential fluorescence; series mostly up to 22.9 µM. The method in brief: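 Cell-based read-out of cAMP via a modified cyclic nucleotide-gated channel and membrane potential dye (535/590 nm) in HEK293 cells expressing PDE4 endogenously. Compounds tested up to 22.9 uM final; 100 uM RO 20-1724 reference.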
Chain of 3',5'-cyclic-AMP phosphodiesterase 4B (Homo sapiens) (Q07343 whole entry, looked up): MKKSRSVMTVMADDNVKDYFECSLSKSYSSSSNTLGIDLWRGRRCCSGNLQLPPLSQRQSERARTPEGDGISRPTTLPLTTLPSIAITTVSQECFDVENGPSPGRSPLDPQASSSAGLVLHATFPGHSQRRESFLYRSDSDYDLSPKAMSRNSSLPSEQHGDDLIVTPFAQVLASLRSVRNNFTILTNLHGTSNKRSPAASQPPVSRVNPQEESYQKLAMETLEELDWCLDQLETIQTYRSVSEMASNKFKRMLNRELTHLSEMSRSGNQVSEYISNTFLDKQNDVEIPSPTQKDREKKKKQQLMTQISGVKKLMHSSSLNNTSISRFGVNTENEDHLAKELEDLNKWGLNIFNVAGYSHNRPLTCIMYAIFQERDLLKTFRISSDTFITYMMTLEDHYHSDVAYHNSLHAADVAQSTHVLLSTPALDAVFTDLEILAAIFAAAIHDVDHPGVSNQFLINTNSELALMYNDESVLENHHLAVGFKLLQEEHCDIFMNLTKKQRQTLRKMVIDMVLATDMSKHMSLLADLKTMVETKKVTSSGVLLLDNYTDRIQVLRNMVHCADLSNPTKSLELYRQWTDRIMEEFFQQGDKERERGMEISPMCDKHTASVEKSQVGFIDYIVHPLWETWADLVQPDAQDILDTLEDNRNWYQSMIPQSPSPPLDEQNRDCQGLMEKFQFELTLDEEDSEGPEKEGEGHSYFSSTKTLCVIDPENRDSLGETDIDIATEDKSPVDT
In the case of `O=C1NC(=O)C(c2ccccc2[N+](=O)[O-])=C1Nc1ccc(O)c(Cl)c1`, the compound was classed as inactive.

On to `CCCCc1ccc2nc(NC(=O)OC)[nH]c2c1`, for which the compound was classed as inactive.

In the case of `O=c1c(O)c(-c2cc(O)c(O)c(O)c2)oc2cc(O)cc(O)c12`, the outcome was inactive.

On to `NCCCCNCCCN`, for which the outcome was inactive. As for `CCC1=C(C)CN(C(=O)NCCc2ccc(S(=O)(=O)NC(=O)NC3CCC(C)CC3)cc2)C1=O` (stereo unspecified), the result was inactive.

`O=C(CCc1ccc(O)cc1)c1c(O)cc(O)cc1O`: the compound was classed as inactive.
